Compound activity deposited in PubChem BioAssay by several laboratories.
DUSP3 inh: VHR1 phosphatase inhibitors, primary screen, biochemical, absorbance, uHTS; Dual specificity protein phosphatase 3 (Homo sapiens), P51452; inhibition, % at 13.3 µM; 290,000 tested, 0.52% active; AID 1654, 2009; recombinant VHR phosphatase, pNPP absorbance; in the data active means inhibition above about 50%
3CLpro inhibitor: SARS-CoV 3CLpro protease inhibitors, primary screen, biochemical, quenched FRET | Replicase polyprotein 1ab (Severe acute respiratory syndrome coronavirus), P0C6X7 | recombinant SARS-CoV 3CLpro, quenched FRET peptide cleavage | inhibition, % at 6 µM | 290,000 tested, 0.14% active | AID 1706, 2009; in the data active means inhibition above about 12%
PrPC surface inh: inhibitors of human cell surface prion protein PrPC, primary screen, cell-based, TR-FRET; Major prion protein (Homo sapiens), P04156; 370,000 tested, 0.43% active; AID 720596, 2013; TR-FRET read-out; inhibition, % at 13.8 µM; in the data active means inhibition above about 24%
MazEF act: activators of E. coli MazEF toxin-antitoxin RNase, primary screen, biochemical, fluorescence, uHTS. FAM/BHQ RNA-DNA oligo cleavage fluorescence, 5 h. 350,000 tested, 0.32% active. activation, % at 20 µM. Endoribonuclease toxin MazF (Escherichia coli (strain K12)), P0AE70; in the data active means activation above about 50%
Mtb hypoxia inh: PubChem AID 1159583. M. tuberculosis hypoxia-regulated fluorescent reporter, fluorescence. 300,000 tested, 0.1% active. fluorescence inhibition, % (no concentration beside the values); in the data active means fluorescence inhibition mostly above about 23%, no sharp cut-off; inactive means mostly below about 17%
PrP UTR inh: inhibition of PrP 5' UTR reporter expression; cell-based PrP 5' UTR mRNA reporter, plate reader; inhibition, % (no concentration beside the values); 340,000 tested, 0.35% active; AID 488862, 2010; in the data active means inhibition above about 52%
PrPC confirm: confirmation of inhibitors of cell surface human prion protein, confirmation, cell-based, TR-FRET. shares compounds with PrPC surface inh. cell surface PrPC level. 1,500 tested, 65% active. inhibition, % at 13.8 µM; in the data active means inhibition above about 25%
LD9 cytotox: cytotoxicity in LD9 cells, cytotoxicity control for cell surface PrPc inhibitor project, cell-based, luminescence, high throughput. shares compounds with PrPC surface inh. luminescence viability. inhibition, % at 13.8 µM. 1,500 tested, 29% active. AID 743201, 2013; in the data active means inhibition above about 9.5%
Numbers stand for hits; ! = not confirmed by another sample. In the library only some 1.5% were active in any assay of this set; here they are far more common.

N#CNC(=Nc1cccc(F)c1)SCc1ccccc1 was read as DUSP3 inh inactive, 3CLpro inhibitor inactive, PrPC surface inh 31, MazEF act inactive, Mtb hypoxia inh inactive, PrP UTR inh inactive, PrPC confirm inactive and LD9 cytotox inactive.
For O=C(NC1CC2CCCC(C1)N2C(=O)Nc1ccc(Cl)c(C(F)(F)F)c1)C1CC1 (stereo unspecified) the results were DUSP3 inh inactive, 3CLpro inhibitor inactive, PrPC surface inh inactive, MazEF act inactive, Mtb hypoxia inh inactive and PrP UTR inh inactive.
Screening Cc1cc(N2CCCC2=O)cc(C)c1S(=O)(=O)NCCOc1ccc(C(C)(C)C)cc1 returned DUSP3 inh inactive, 3CLpro inhibitor inactive, PrPC surface inh 32, MazEF act inactive, PrP UTR inh inactive, PrPC confirm 29 and LD9 cytotox inactive.
Screening CC(=O)c1sc(NC(=O)C(C)C)nc1C returned DUSP3 inh inactive, 3CLpro inhibitor inactive, PrPC surface inh 33, MazEF act inactive, PrP UTR inh inactive, PrPC confirm 35 and LD9 cytotox inactive.
`Cc1cc(C)c(S(=O)(=O)NCc2cccnc2)c(C)c1` gave DUSP3 inh inactive, 3CLpro inhibitor inactive, PrPC surface inh 46, MazEF act inactive, Mtb hypoxia inh inactive, PrP UTR inh inactive, PrPC confirm 35 and LD9 cytotox inactive.
For O=[N+]([O-])c1ccn(-c2nc(-c3ccccc3)cc(C(F)(F)F)n2)n1 the results were DUSP3 inh inactive, 3CLpro inhibitor inactive, PrPC surface inh inactive, MazEF act inactive, Mtb hypoxia inh inactive and PrP UTR inh inactive.
Screening COc1ccc(Br)cc1Cn1nnc(C(=O)Nc2ccc3c(c2)OCCO3)c1N returned DUSP3 inh inactive, 3CLpro inhibitor inactive, PrPC surface inh 25, MazEF act inactive, Mtb hypoxia inh inactive, PrP UTR inh inactive, PrPC confirm inactive and LD9 cytotox inactive.
For N#CCC(N)=C(C#N)C#N the results were DUSP3 inh inactive, 3CLpro inhibitor inactive, PrPC surface inh 61, MazEF act inactive, Mtb hypoxia inh inactive, PrP UTR inh inactive, PrPC confirm inactive and LD9 cytotox inactive.
For CC(CC(=O)NCc1ccco1)=NNC(=O)COc1ccc(Cl)cc1Cl the results were Mtb hypoxia inh inactive.
Screening CSc1sc(-c2ccnc(SCC(=O)C(C)(C)C)n2)c2c1C(=O)CC(C)(C)C2 returned DUSP3 inh inactive, 3CLpro inhibitor inactive, PrPC surface inh 32, MazEF act inactive, Mtb hypoxia inh inactive, PrP UTR inh inactive, PrPC confirm 48 and LD9 cytotox inactive.
For COc1ccc(-c2cc(C(=O)NN=C/C(C)=C/c3ccccc3)[nH]n2)cc1 the results were PrPC surface inh 25, PrPC confirm inactive and LD9 cytotox inactive.
`CCOC(=O)/C(C#N)=C/Nc1cc(OC)ccc1OC` gave DUSP3 inh inactive, 3CLpro inhibitor inactive, PrPC surface inh inactive, MazEF act inactive, Mtb hypoxia inh inactive and PrP UTR inh inactive.
CC1=Nc2ccc(C)cc2/C1=C/c1c(N)n2oc(C)cc2nc1=O was read as DUSP3 inh inactive, 3CLpro inhibitor inactive, PrPC surface inh 46!, MazEF act inactive, Mtb hypoxia inh inactive, PrP UTR inh inactive, PrPC confirm inactive and LD9 cytotox inactive.
Screening Cc1cccc(NC(=O)Cn2cc(C(=O)C3CC3)c3ccccc32)c1C returned DUSP3 inh inactive, 3CLpro inhibitor inactive, PrPC surface inh 31, MazEF act inactive, Mtb hypoxia inh inactive, PrP UTR inh inactive, PrPC confirm inactive and LD9 cytotox 22.
Screening N#CCc1ccc(NC(=O)Nc2cccc(Cl)c2)cc1 returned DUSP3 inh inactive, 3CLpro inhibitor inactive, PrPC surface inh 31, MazEF act inactive, PrP UTR inh inactive, PrPC confirm 33 and LD9 cytotox inactive.
Screening N#CC1=C(N)n2c(sc(=Cc3ccco3)c2=O)=C(C#N)C1c1ccco1 (stereo unspecified) returned Mtb hypoxia inh inactive.
Screening COc1ccc(C(=O)N2CC(=O)Nc3ccccc32)cc1S(=O)(=O)N1CCOCC1 returned DUSP3 inh inactive, 3CLpro inhibitor inactive, PrPC surface inh inactive, MazEF act inactive and Mtb hypoxia inh inactive.
For Cc1cc(C)c2nc(SCC(=O)N3CC(=O)Nc4ccccc43)c(C#N)cc2c1 the results were DUSP3 inh inactive, 3CLpro inhibitor inactive, PrPC surface inh inactive, MazEF act inactive, Mtb hypoxia inh inactive and PrP UTR inh inactive.
`Cc1[nH]c2ccccc2c1C=NNC(=S)NCc1ccccc1` gave Mtb hypoxia inh inactive.
For O=C(Nc1ccccc1)C1=CC(C2CCCCC2)CC(OCCCCO)O1 (stereo unspecified) the results were Mtb hypoxia inh inactive.
`CCOc1ccc2c(c1)C(C)=CC(C)(C)N2S(=O)(=O)c1ccc(NC(C)=O)cc1` gave DUSP3 inh inactive, 3CLpro inhibitor inactive, PrPC surface inh 24, MazEF act inactive, Mtb hypoxia inh inactive, PrP UTR inh 78, PrPC confirm inactive and LD9 cytotox 16.
CCc1nonc1NC(=O)c1oc2ccc(C)cc2c1C was read as DUSP3 inh inactive, 3CLpro inhibitor inactive, PrPC surface inh inactive, MazEF act inactive, Mtb hypoxia inh inactive and PrP UTR inh inactive.
CCOc1ccc(C(=O)N/N=C/c2cccc3cccnc23)cc1 was read as DUSP3 inh inactive, 3CLpro inhibitor inactive, PrPC surface inh 25, MazEF act inactive, PrP UTR inh inactive, PrPC confirm inactive and LD9 cytotox inactive.
Screening CC(C)C[C@H](NC(=O)c1[nH]cnc1C(=O)N[C@H](C)c1ccccc1)C(=O)OC(C)(C)C returned DUSP3 inh inactive, 3CLpro inhibitor inactive, PrPC surface inh 27, MazEF act inactive, PrP UTR inh inactive, PrPC confirm inactive and LD9 cytotox inactive.
CCOc1ccc(N(CC(=O)Nc2ccccc2OC)S(C)(=O)=O)cc1 was read as DUSP3 inh inactive, 3CLpro inhibitor inactive, PrPC surface inh inactive, MazEF act inactive, Mtb hypoxia inh inactive and PrP UTR inh inactive.
Cc1cc(C)c2nc(SC3CCOC3=O)cc(C)c2c1 (stereo unspecified) was read as DUSP3 inh inactive, 3CLpro inhibitor inactive, PrPC surface inh 78, MazEF act inactive, Mtb hypoxia inh inactive, PrP UTR inh inactive, PrPC confirm 87 and LD9 cytotox inactive.
Screening COc1ccc(C(=O)NNC(=O)C(Cc2ccc(O)cc2)NC(=O)c2ccccc2NC(=O)c2ccc(OC)cc2)cc1 (stereo unspecified) returned DUSP3 inh inactive, 3CLpro inhibitor inactive, PrPC surface inh 119, MazEF act inactive, Mtb hypoxia inh inactive, PrP UTR inh inactive, PrPC confirm inactive and LD9 cytotox inactive.
For S=c1nc(Cc2ccc(Cl)cc2)[nH]c2ccccc12 the results were DUSP3 inh inactive, 3CLpro inhibitor inactive, PrPC surface inh 29, MazEF act inactive, Mtb hypoxia inh inactive, PrP UTR inh inactive, PrPC confirm 60 and LD9 cytotox inactive.
